Bioassay records (PubChem BioAssay)
PrPC surface inh: inhibitors of human cell surface prion protein PrPC, primary screen, cell-based, TR-FRET; TR-FRET read-out; 370,000 tested, 0.43% active; inhibition, % at 13.8 µM; in the data active = inhibition above about 24%
SSB-PriA inh: inhibitors of Klebsiella pneumoniae PriA binding to SSB C-terminal tail, primary screen, biochemical, AlphaScreen; PriA–SSB C-terminal tail interaction (Klebsiella pneumoniae); AlphaScreen SSBct-PriA binding, biotinylated peptide; inhibition, % at 33 µM; 430,000 tested, 0.6% active; in the data active = inhibition mostly above about 37%, no sharp cut-off; inactive = mostly below about 20%
TcdB inh: TcdB glycohydrolase inhibitors, primary screen, biochemical, single point, plate reader. Toxin B (Clostridioides difficile), P18177. TcdB glycohydrolase enzymatic assay. inhibition, % at 9.99 µM. 350,000 tested, 0.24% active. AID 652162, 2013; in the data active = inhibition above about 10%
Target sequence (P18177 whole entry, looked up): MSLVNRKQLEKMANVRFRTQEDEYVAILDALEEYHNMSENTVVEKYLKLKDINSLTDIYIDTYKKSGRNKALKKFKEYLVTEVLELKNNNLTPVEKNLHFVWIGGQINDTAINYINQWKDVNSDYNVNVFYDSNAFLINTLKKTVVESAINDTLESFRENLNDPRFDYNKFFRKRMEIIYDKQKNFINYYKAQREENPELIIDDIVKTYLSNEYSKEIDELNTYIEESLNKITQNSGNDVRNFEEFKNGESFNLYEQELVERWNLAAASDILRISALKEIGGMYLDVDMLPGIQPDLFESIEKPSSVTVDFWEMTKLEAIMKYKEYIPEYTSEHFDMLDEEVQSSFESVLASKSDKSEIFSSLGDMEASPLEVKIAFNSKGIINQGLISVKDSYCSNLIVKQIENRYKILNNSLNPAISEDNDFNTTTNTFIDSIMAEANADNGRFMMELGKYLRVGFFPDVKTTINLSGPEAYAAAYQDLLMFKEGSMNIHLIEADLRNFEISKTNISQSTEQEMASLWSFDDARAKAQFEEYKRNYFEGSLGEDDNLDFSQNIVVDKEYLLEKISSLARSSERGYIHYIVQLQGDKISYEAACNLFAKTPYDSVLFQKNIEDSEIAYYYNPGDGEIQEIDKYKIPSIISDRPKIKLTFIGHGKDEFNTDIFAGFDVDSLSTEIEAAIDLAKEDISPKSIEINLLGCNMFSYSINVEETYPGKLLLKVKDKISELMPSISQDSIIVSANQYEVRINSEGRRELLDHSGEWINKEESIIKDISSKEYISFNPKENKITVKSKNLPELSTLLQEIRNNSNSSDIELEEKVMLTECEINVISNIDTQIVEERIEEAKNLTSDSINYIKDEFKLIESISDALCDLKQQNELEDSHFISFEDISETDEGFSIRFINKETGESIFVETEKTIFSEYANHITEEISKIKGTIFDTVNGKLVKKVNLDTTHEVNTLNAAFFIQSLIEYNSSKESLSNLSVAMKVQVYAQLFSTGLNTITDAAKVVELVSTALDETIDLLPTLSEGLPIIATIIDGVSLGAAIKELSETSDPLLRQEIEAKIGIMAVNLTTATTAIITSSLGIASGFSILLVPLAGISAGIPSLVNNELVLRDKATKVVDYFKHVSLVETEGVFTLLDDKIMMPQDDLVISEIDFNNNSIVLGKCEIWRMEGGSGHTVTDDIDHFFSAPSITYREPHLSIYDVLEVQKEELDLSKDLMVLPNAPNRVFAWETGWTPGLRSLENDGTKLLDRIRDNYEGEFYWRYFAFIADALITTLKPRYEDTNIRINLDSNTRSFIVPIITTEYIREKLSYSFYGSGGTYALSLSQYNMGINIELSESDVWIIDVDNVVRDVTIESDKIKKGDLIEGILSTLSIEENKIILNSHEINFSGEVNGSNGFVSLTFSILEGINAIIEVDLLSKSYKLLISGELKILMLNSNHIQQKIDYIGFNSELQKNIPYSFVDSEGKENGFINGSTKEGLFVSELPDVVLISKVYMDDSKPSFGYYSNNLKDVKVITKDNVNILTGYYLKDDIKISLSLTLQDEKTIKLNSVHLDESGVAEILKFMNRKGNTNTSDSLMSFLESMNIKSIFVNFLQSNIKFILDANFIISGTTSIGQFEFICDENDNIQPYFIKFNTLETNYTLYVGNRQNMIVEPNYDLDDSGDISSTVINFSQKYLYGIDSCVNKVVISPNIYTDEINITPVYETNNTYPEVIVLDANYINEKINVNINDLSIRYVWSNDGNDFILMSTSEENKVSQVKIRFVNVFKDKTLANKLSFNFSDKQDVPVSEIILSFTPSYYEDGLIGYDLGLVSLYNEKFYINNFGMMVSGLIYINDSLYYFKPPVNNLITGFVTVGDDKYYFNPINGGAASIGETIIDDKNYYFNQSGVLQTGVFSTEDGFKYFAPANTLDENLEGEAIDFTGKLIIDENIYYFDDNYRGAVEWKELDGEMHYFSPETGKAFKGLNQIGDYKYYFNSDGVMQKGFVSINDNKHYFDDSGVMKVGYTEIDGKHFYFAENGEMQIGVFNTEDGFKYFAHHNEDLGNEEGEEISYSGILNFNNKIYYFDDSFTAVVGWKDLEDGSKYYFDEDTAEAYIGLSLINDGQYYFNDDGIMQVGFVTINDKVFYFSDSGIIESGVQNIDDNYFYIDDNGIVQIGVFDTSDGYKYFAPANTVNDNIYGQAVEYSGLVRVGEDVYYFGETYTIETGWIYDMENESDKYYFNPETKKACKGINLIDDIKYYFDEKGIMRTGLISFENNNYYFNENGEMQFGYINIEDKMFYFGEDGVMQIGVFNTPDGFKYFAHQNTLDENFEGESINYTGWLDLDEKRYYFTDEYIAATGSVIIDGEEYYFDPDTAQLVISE
CCHFV vOTU inh: CCHFV vOTU protease inhibitors, primary screen, biochemical, Pep-AMC substrate, fluorescence. 370,000 tested, 0.55% active. inhibition, % at 11.5 µM. Crimean-Congo hemorrhagic fever virus L polyprotein viral ovarian tumor (vOTU) protease …; in the data active = inhibition above about 30%
VHR inh abs: VHR1 phosphatase inhibitors, primary screen, biochemical, absorbance, uHTS; recombinant VHR phosphatase, pNPP absorbance; inhibition, % at 13.3 µM; 290,000 tested, 0.52% active; in the data active = inhibition above about 50%
Vc quorum ag: inducers of Vibrio cholerae quorum light production without autoinducers, primary screen, BH1578 luxS cqsA deficient, single point; 350,000 tested, 0.16% active; V. cholerae BH1578 lux reporter, luminescence, 6 h; AID 588436, 2011; activation, % at 18.7 µM; in the data active = activation mostly above about 9.7%, no sharp cut-off
PrPC confirm: confirmation of inhibitors of cell surface human prion protein, confirmation, cell-based, TR-FRET | inhibition, % at 13.8 µM | cell surface PrPC level | 1,500 tested, 65% active | shares compounds with PrPC surface inh; in the data active = inhibition above about 25%
LD9 cytotox: cytotoxicity in LD9 cells, cytotoxicity control for cell surface PrPc inhibitor project, cell-based, luminescence, high throughput | shares compounds with PrPC surface inh | luminescence viability | 1,500 tested, 29% active | inhibition, % at 13.8 µM | AID 743201, 2013; in the data active = inhibition above about 9.5%
Large screens that a line does not name were inactive (follow-up assays come after a bar, where shown). Hits are enriched below; roughly 1.5% of the tested compounds scored in any of these assays.

CCCOc1ccc(C(CC(=O)O)NC(=O)c2sc3ccccc3c2Cl)cc1 (centres undefined)	PrPC surface inh 43 | PrPC confirm 34 | LD9 cytotox inactive
COc1ccc(Cl)cc1N/C(N)=N/c1nc(C)cc(=O)[nH]1	PrPC surface inh 32 (no result: SSB-PriA inh) | PrPC confirm inactive | LD9 cytotox inactive
Cc1ccccc1C(=O)NNc1ccc(-c2csnn2)cc1	PrPC surface inh 25 | PrPC confirm inactive | LD9 cytotox inactive
COc1cc(NS(=O)(=O)c2ccc(NC(=S)NC(=O)c3sc4ccccc4c3Cl)cc2)nc(OC)n1	none (no result: TcdB inh)
O=c1nc(N/N=C/c2ccccn2)cn[nH]1	PrPC surface inh 25 (no result: SSB-PriA inh) | PrPC confirm inactive | LD9 cytotox 9.5
COc1ncc(NC(=O)c2ccccc2F)c(N(C)C)n1	none (no result: PrPC surface inh, TcdB inh, CCHFV vOTU inh, VHR inh abs, Vc quorum ag)
CCN(CC)S(=O)(=O)c1cc(C(=O)Nc2ccncc2)ccc1Cl	PrPC surface inh 26 (no result: TcdB inh) | PrPC confirm inactive | LD9 cytotox 17
COc1ccc(-c2cnnn2-c2ccc(NC(=O)c3ccc(S(=O)(=O)N4CCCCC4)cc3)cc2)cc1OC	PrPC surface inh 32 | PrPC confirm inactive | LD9 cytotox inactive
CCC(=O)NC(c1ccc(Cl)cc1Cl)c1ccc2cccnc2c1O (centres undefined)	PrPC surface inh 28 | PrPC confirm inactive | LD9 cytotox 25
CCCCOC(=S)NC(=O)c1sc2ccccc2c1Cl	PrPC surface inh 43 (no result: TcdB inh) | PrPC confirm inactive | LD9 cytotox inactive
COc1ccc(OC(F)(F)F)cc1CC1(C)C(=O)Nc2ccc(S(=O)(=O)NC3CCCCC3)cc21 (centres undefined)	PrPC surface inh 36 (no result: SSB-PriA inh, VHR inh abs) | PrPC confirm 29 | LD9 cytotox inactive
c1ccc(-c2nc(-c3ccccn3)nc(-c3ccccn3)n2)nc1	none
CCC(=O)NC(c1ccc(C)cc1)c1ccc2cccnc2c1O (centres undefined)	PrPC surface inh 30 | PrPC confirm 31 | LD9 cytotox 28
NC(=S)NN=Cc1ncc(C(F)(F)F)cc1Cl	none (no result: PrPC surface inh, TcdB inh, CCHFV vOTU inh, VHR inh abs, Vc quorum ag)
NC(N)=NS(=O)(=O)c1ccc(NC(=S)NC(=O)c2sc3ccccc3c2Cl)cc1	PrPC surface inh 36 | PrPC confirm 77 | LD9 cytotox inactive
Cc1ccc2ncc(C(=O)Nc3ccc(C)c(Cl)c3)c(=O)n2c1	none (no result: PrPC surface inh, TcdB inh, CCHFV vOTU inh, VHR inh abs, Vc quorum ag)
N[C@@H]1CC[C@H](CCn2cc(-c3ccccn3)nn2)O[C@H]1CO	none (no result: PrPC surface inh, SSB-PriA inh, CCHFV vOTU inh, VHR inh abs, Vc quorum ag)
Cc1ccc(C(=O)Nc2nc(-c3ccccn3)cs2)o1	none
O=C(Oc1ccc(=O)n(-c2ccccc2)n1)c1ccc(Cl)cc1	none (no result: TcdB inh)
CC(C)C(=O)NC(c1ccc(Cl)cc1Cl)c1ccc2cccnc2c1O (centres undefined)	PrPC surface inh 30 | PrPC confirm 25 | LD9 cytotox 9.8
COC(=O)/C=C1\SC(=NN=Cc2ccccc2)NC1=O	none (no result: PrPC surface inh, TcdB inh, CCHFV vOTU inh, VHR inh abs, Vc quorum ag)
Cc1ccc(NC(=O)CCNC(=O)c2ccco2)cc1	none (no result: TcdB inh)
COc1ccccc1NC(=O)C1=C(C)Nc2nc(-c3cccs3)nn2C1c1cccc(O)c1 (centres undefined)	none (no result: TcdB inh)
CCOc1ccc(-c2noc(C3CCCN(S(=O)(=O)c4cccs4)C3)n2)cc1OC (centres undefined)	none (no result: PrPC surface inh, TcdB inh, CCHFV vOTU inh, VHR inh abs, Vc quorum ag)
COc1ccc(S(=O)(=O)N2CCOCC2)cc1C(=O)Nc1ccc(N2CCCCCC2)cc1	PrPC surface inh 31 (no result: VHR inh abs) | PrPC confirm 30 | LD9 cytotox inactive
CCCC(=O)NC(c1ccccc1Cl)c1ccc2cccnc2c1O (centres undefined)	PrPC surface inh 27 | PrPC confirm 28 | LD9 cytotox 34
